Screening data: PubChem BioAssay, National Center for Advancing Translational Sciences (NCATS)
An excerpt weighted towards active compounds, which were near 2.4% of everything screened.
Pol eta inh = blocks human DNA polymerase eta activity | 390,000 tested, 1.2% active | Potency, µM (series often up to 114 µM), hits mostly inhibitors | recombinant Pol eta, fluorescent DNA replication assay | AID 588591 | Q9Y253
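Fluorescent replication assay: 50 nM final substrate added after a 15 min room-temperature compound preincubation with 10 nM enzyme. Signal taken at 0 min and again at 10 min.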
POLB inh = inhibitors of human DNA polymerase beta | P06746 | Pol beta primer extension/strand displacement, fluorescence kinetic | Potency, µM (titrated, usually from 114 µM), usual class: inhibitors | 340,000 tested, 1.3% active | AID 485314
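Human Pol beta at 10 nM; strand-displacement substrate 50 nM final. Compound exposure 15 min at room temperature before start, reaction 10 min at room temperature.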
Tb PGK inh = blocks T. brucei phosphoglycerate kinase; P07378; PGK/GAPDH coupled, Kinase-Glo luminescence, 60 min; Potency, µM (top dose mostly 57.5 µM), actives largely listed as inhibitors; 380,000 tested, 0.043% active; further: nearly all actives have a fitted effect of over 60% in size
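Luminescent ATP detection (Kinase-Glo Plus) follows a 60-minute room-temperature incubation, with wells lacking PGK as controls. Buffer: 100 mM TEA (pH 7.6), 5 mM MgCl2, 0.01% Tween-20. Coupling enzyme GAPDH (100 nM final) supplies unstable 1,3-BPG in-well.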
FEN1 inhibitor = inhibitors of human flap endonuclease 1 | 390,000 tested, 0.35% active | Recombinant FEN1 flap cleavage, fluorescence, 15 min | Potency, µM (titrated, usually from 114 µM), usual class: inhibitors; further: nearly all actives have a fitted effect of over 65% in size
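Recombinant FEN1 (10 nM) was preincubated with pin-transferred compounds for 15 min at room temperature, then flap DNA substrate (50 nM final) was added. Plates were read at 0 and 15 min, and normalized concentration–response data were fitted to a four-parameter Hill equation.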
Pol kappa inh = inhibitors of human DNA polymerase kappa; 400,000 tested, 0.53% active; Q9UBT6; Potency, µM (titrated, usually from 107 µM), actives largely listed as inhibitors; AID 588579; purified Pol kappa, fluorescent DNA synthesis assay, 10 min
Target sequence (Q9UBT6 whole entry, looked up): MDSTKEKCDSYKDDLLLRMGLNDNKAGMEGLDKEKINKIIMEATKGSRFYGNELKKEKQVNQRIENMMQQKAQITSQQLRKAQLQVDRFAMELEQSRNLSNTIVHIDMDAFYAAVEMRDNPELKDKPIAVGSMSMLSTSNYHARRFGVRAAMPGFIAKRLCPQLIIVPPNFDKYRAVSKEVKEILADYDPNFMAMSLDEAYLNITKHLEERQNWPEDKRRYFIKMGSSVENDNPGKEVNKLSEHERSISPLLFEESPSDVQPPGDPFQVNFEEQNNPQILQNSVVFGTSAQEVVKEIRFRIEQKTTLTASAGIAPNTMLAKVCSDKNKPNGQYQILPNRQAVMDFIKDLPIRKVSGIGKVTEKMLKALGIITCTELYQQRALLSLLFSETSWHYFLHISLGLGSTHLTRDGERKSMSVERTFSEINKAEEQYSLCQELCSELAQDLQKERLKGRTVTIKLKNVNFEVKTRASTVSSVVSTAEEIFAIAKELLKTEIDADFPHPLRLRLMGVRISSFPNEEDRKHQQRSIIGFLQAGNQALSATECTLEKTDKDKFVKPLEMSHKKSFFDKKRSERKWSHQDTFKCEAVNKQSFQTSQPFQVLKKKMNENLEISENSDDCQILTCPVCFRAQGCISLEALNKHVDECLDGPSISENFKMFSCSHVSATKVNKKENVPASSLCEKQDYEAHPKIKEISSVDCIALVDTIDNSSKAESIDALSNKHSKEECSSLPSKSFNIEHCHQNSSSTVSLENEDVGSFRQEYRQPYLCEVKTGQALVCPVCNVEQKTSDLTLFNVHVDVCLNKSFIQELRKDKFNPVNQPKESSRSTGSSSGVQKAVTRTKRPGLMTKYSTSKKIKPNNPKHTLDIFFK
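Fluorescent qHTS in 1536-well format: enzyme (10 nM) and compound sat 15 min at room temperature before 50 nM substrate (final) was added. Signal taken at 0 and 10 min; no-enzyme buffer wells were negative controls.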
Pol iota inh = DNA polymerase iota (human) inhibition. AID 588590. Potency, µM (top dose mostly 115 µM), most hits filed as inhibitors. Q9UNA4. Pol iota fluorescent replication assay, 10 min. 390,000 tested, 1% active
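Fluorescent replication assay read twice, at 0 min and 10 min after adding 50 nM (final) substrate. Enzyme (10 nM) and compounds were first incubated 15 min at room temperature; enzyme-free buffer wells were negative controls.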
Of the large screens only hits and unclear results are named; the others gave an inactive call; ! = a repeat was not active. The call rests on the fitted dose curve; in most records, active means well fitted curve in the direction sought with a large enough effect; inconclusive means small, poorly fitted or top-dose-only effect, or another doubt; inactive means no such curve, though single readings can be large; an effect the other way counts as inactive or inconclusive.

COc1ccccc1NC(=O)Nc1ccnn1C1CCN(C(=O)c2cscn2)CC1	FEN1 inhibitor 45µM, Pol kappa inh 40µM, Pol iota inh 32µM
Cc1nc2c(C(=O)NCCC(C)C)c[nH]n2c(=O)c1Cc1ccccc1F	POLB inh 70.8µM, Pol iota inh inconclusive
CC(CNC(=O)CCc1cn(Cc2ccccc2Cl)c2ccccc12)c1ccccc1 (configuration not stated)	none
O=C(c1cc(-c2cccc(Br)c2)nc2ccccc12)N1CCCC1	POLB inh 22.4µM, Pol iota inh inconclusive
CCOc1ccccc1NC(=O)CN1C(=O)CC(c2ccco2)Sc2ccccc21 (configuration not stated)	POLB inh inconclusive, Pol iota inh inconclusive
Nc1ncn([C@H]2O[C@@H](CO)[C@@H](O)[C@@H]2O)c(=O)n1	none (no result: Pol eta inh, POLB inh, Tb PGK inh, FEN1 inhibitor, Pol iota inh)
O=c1c2c(O)cc(O)cc2oc2ccc(O)c(O[C@@H]3O[C@H](CO)[C@@H](O)[C@H](O)[C@H]3O[C@H]3O[C@H](CO)[C@@H](O)[C@H](O)[C@H]3O)c12	FEN1 inhibitor inconclusive (no result: POLB inh)
O=[N+]([O-])c1cc(Cc2ccccc2)cc(C=Nc2ccc(N3CCOCC3)cc2)c1O	Pol eta inh inconclusive, FEN1 inhibitor inconclusive
O=C(CCCn1c(=O)c2cccn2c2ccccc21)Nc1cccc(Cl)c1	POLB inh 44.7µM (no result: Pol eta inh, Tb PGK inh)
CCOc1ccc(NC(=O)CSc2nc(-c3cccc(Cl)c3)nc3c2Cc2c(CO)cnc(C)c2O3)cc1	none
CC1=NN2C(=N)/C(=C\c3cc(C)n(-c4ccccc4)c3C)C(=O)N=C2S1	none
NS(=O)(=O)c1cc(C(=O)N=Nc2c(O)[nH]c3ccccc23)ccc1Cl	Pol eta inh inconclusive, POLB inh 22.4µM, Pol iota inh 50.1µM
C1=Cc2ccccc2/C1=C/c1ccc2c(c1)OCO2	none (no result: Pol eta inh, POLB inh, Tb PGK inh)
CCC(/C=C1\Sc2ccc(OC)cc2N1CCO)=C\c1sc2ccc(OC)cc2[n+]1CCO	Pol eta inh 14µM, POLB inh 22µM, Tb PGK inh inconclusive, FEN1 inhibitor 35µM, Pol kappa inh inconclusive, Pol iota inh inconclusive
COc1ccc2c(c1)c(=O)oc1c(C)c(OCc3ccc(C(=O)O)cc3)ccc12	Pol eta inh inconclusive, POLB inh inconclusive, FEN1 inhibitor inconclusive, Pol iota inh inconclusive
Oc1ccc(Br)cc1C1C=C(c2ccc3c(c2)OCO3)NC(c2c(F)cccc2Cl)N1 (configuration not stated)	FEN1 inhibitor inconclusive, Pol iota inh inconclusive (no result: Pol eta inh, POLB inh, Tb PGK inh)
C/C(CC(=O)N1CCCC1)=N\NC(=O)c1cc2ccccc2cc1O	Pol kappa inh inconclusive, Pol iota inh 79µM
Cc1ccc(NC(=O)CCNS(=O)(=O)c2ccc3[nH]c(=O)oc3c2)c(C)c1	POLB inh inconclusive
C[C@H](Cc1ccc(O)c(O)c1)[C@@H](C)Cc1ccc(O)c(O)c1	Pol eta inh 3.16µM, POLB inh 0.794µM, Pol kappa inh 1.68µM, Pol iota inh 1.78µM! (no result: Tb PGK inh, FEN1 inhibitor)
COc1ccc(/C=N/NC(=O)c2[nH]c3ccc(Br)cc3c2-c2ccccc2)cc1	none
CCOC(=O)c1ccc(NC(=O)CSc2ncc(S(=O)(=O)c3ccc(C)c(Cl)c3)c(=O)[nH]2)cc1	Pol eta inh inconclusive, POLB inh 89µM, FEN1 inhibitor inconclusive, Pol iota inh inconclusive
CN(C)c1ccc(C(=C2C=CC(=[N+](C)C)C=C2)c2ccc(N(C)C)cc2)cc1	FEN1 inhibitor 39.8µM, Pol kappa inh inconclusive (no result: Pol eta inh, POLB inh, Tb PGK inh)
Cc1c(OCC(=O)NCC(O)c2ccccc2)ccc2c3c(c(=O)oc12)CCC3 (configuration not stated)	none
O=C(/C=C/c1ccccc1)NCc1ccco1	none
CCc1nn(CC(=O)NCCCN(CC)CC)c(=O)c2cc3sc(C)cc3n12	none
CN1N=C(C(C)(C)C)CC1=O	Pol iota inh 3.98µM
COc1ccc2c(c1)oc(=O)c1c3ccccc3[nH]c21	POLB inh 22µM
O=c1cc(-c2cccc(O)c2)oc2c(O)c(O)ccc12	Pol kappa inh 2.82µM (no result: Pol eta inh, POLB inh, Tb PGK inh, FEN1 inhibitor, Pol iota inh)
CN1c2ccccc2C(C)(C)C12C=Nc1c(cc(N3CCOCC3)c3ccccc13)O2 (configuration not stated)	Pol iota inh 3.55µM
CC(C)[N+]1(C)[C@@H]2CC[C@H]1CC(OC(=O)[C@@H](CO)c1ccccc1)C2 (some centres not stated)	none (no result: Pol eta inh, POLB inh, Tb PGK inh, FEN1 inhibitor, Pol iota inh)
Cc1nnc(N/N=C\c2ccc(-c3cccc(C(=O)O)c3)o2)n1N	Pol eta inh inconclusive, POLB inh inconclusive, Pol kappa inh inconclusive, Pol iota inh 2.5µM
Oc1cccc(Nc2c3ccccc3nc3ccccc23)c1	POLB inh inconclusive, FEN1 inhibitor inconclusive, Pol iota inh inconclusive
